Shown are actives, neighbours in structure and some others; about 10% of the full set was active somewhere.
MCF10A rerep: induces DNA re-replication in MCF 10a normal breast cells | MCF 10A DNA re-replication, Hoechst nuclear intensity, 48 h | Potency, µM (series often up to 46.1 µM), usual class: activators | 2.9% of 350,000 active; also: nearly all actives have a fitted effect of over 50% in size
ELG1 repair inh: ELG1-dependent DNA repair inhibition | HEK293T ELG1-luciferase reporter, luminescence, 16 h; DNA damage induced by 5-fluorouridine | Potency, µM (titrated, usually from 46.1 µM), usual class: inhibitors | 2.3% of 330,000 active | AID 504467; also: nearly all actives have a fitted effect of over 55% in size
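Reporter activity after DNA damage by 5-fluorouridine is monitored. Compound-treated cells incubate 16 hr at 37 °C, then ONE-Glo is added for 30 min before luminescence reading.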
RORg inh: blocks mouse ROR gamma transcriptional activity; P51450; Drosophila S2 Gal4-RORgamma UAS-luciferase reporter, 20 h; Potency, µM (top dose mostly 53.6 µM), actives largely listed as inhibitors; 5.4% of 310,000 active; also: nearly all actives have a fitted effect of over 60% in size
Target sequence (P51450 whole entry, looked up, the tested form may be a part): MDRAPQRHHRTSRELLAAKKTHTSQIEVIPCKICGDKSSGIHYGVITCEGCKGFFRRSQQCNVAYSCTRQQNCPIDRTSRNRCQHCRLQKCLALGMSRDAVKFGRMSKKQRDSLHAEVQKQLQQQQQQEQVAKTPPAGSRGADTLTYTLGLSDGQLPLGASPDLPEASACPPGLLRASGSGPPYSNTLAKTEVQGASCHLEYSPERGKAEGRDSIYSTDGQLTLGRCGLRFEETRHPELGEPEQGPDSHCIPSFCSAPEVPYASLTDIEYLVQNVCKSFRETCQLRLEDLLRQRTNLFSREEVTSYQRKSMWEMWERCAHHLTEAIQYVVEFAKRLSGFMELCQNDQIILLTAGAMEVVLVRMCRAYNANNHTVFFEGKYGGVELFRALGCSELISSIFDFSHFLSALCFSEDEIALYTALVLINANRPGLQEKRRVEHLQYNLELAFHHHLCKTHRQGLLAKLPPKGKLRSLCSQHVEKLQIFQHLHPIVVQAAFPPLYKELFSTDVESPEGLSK
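Schneider cells (Drosophila), stable Gal4 DBD–ROR gamma + UAS-luc; 1 hr cmpd preincubation; Cu2+ induction 700 uM final; 20 hr ambient; luminescence.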
SW480 rerep: induces DNA re-replication in SW480 colon adenocarcinoma cells | SW480 DNA re-replication, Hoechst DNA content imaging, 48 h | 1.8% of 340,000 active | Potency, µM (top dose mostly 46.1 µM), most hits filed as activators | AID 624297; also: nearly all actives have a fitted effect of over 55% in size
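Hoechst fluorescence of nuclei (405 nm excitation, 500-530 nm emission) measured by plate-scanning imager after 48 hr compound exposure at 37 C; re-replication scored as increased number of nuclei with elevated intensity.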
Gal4-VP16 FLuc: counter-screen for ROR gamma inhibitors: Gal4-VP16 reporter; Drosophila S2 Gal4-VP16 UAS-luciferase, luminescence, 20 h; Potency, µM (titrated, usually from 53.6 µM), hits mostly inhibitors; 3.5% of 310,000 active;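 also: Gal4-VP16 expression switched on by copper sulfate through the metallothionein promoter; nearly all actives have a fitted effect of over 50% in size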
A number is an active result; [ ] = another dose, or the depositor's remark. Calls follow the shape of the dose curve; as a rule, active = well fitted curve in the direction sought with a large enough effect; inconclusive = small, poorly fitted or top-dose-only effect, or another doubt; inactive = no such curve, though single readings can be large; an effect the other way counts as inactive or inconclusive.

Results for O=C(NCCCSc1ccccc1)c1ccc(=O)[nH]c1 ?
MCF10A rerep: inactive; ELG1 repair inh: inactive; RORg inh: inactive; SW480 rerep: inconclusive; Gal4-VP16 FLuc: inactive

How did Cc1ccc(NC(=O)Cn2cc(C(F)(F)F)cc(Cl)c2=O)cc1Cl do in these assays?
MCF10A rerep: inactive; ELG1 repair inh: inactive; RORg inh: inactive; SW480 rerep: inactive; Gal4-VP16 FLuc: inactive

How did CCOc1ccc(CN(C)CC(=O)Nc2ccc3c(c2)CCC3)cc1OC do in these assays?
MCF10A rerep: inactive[9.22 µM]; ELG1 repair inh: 16µM; RORg inh: inconclusive; SW480 rerep: inactive; Gal4-VP16 FLuc: inconclusive

How did O=C(Nc1ccc(OC(=O)c2ccccc2)c(-c2nc3ccccc3s2)c1)c1ccccc1 do in these assays?
MCF10A rerep: 20.6µM; ELG1 repair inh: inactive; RORg inh: inactive; SW480 rerep: inconclusive; Gal4-VP16 FLuc: inactive

Results for O=C(CCCCCCCCCCCCC1CCCC1)Nc1ccc(S(=O)(=O)c2ccc(NC(=O)CCCCCCCCCCCCC3CCCC3)cc2)cc1 ?
MCF10A rerep: inactive; RORg inh: inactive; SW480 rerep: inactive; Gal4-VP16 FLuc: inactive

How did Cc1c(O)ccc2c(CC(=O)N[C@@H](Cc3ccccc3)C(=O)O)cc(=O)oc12 do in these assays?
MCF10A rerep: 23µM; ELG1 repair inh: inactive; RORg inh: inactive; SW480 rerep: inconclusive; Gal4-VP16 FLuc: inactive

Results for CC(C)OC(=O)C(C(=O)OC(C)C)=C1SC=CS1 ?
MCF10A rerep: inactive; RORg inh: inactive[10 µM]; SW480 rerep: inactive; Gal4-VP16 FLuc: inactive

How did CCOc1ccccc1Nc1nc(-c2sc(C)nc2C)cs1 do in these assays?
MCF10A rerep: inconclusive; ELG1 repair inh: inconclusive; RORg inh: 8.9µM; SW480 rerep: inconclusive; Gal4-VP16 FLuc: inconclusive

Results for c1ccc(CN(Cc2ccccc2)c2ncnc3c2nnn3Cc2ccccc2)cc1 ?
MCF10A rerep: inactive; ELG1 repair inh: inconclusive; RORg inh: inactive; SW480 rerep: inactive; Gal4-VP16 FLuc: inactive

What do the screens show for `COc1ccccc1C1C=C(c2ccccc2)Nc2nnnn21` (stereo unspecified)?
MCF10A rerep: 7.3µM; ELG1 repair inh: inactive; RORg inh: inactive; SW480 rerep: inconclusive; Gal4-VP16 FLuc: inactive

What do the screens show for `COc1cc(NCCCCCCCN)c2ncccc2c1`?
MCF10A rerep: inconclusive; ELG1 repair inh: inactive; RORg inh: 1.58µM; SW480 rerep: inconclusive; Gal4-VP16 FLuc: inconclusive

How did O=C(O)c1cc(-c2ccc(/C=N/Nc3ccc(Cl)cc3)o2)ccc1Cl do in these assays?
MCF10A rerep: inconclusive; ELG1 repair inh: inactive; RORg inh: inconclusive; SW480 rerep: inconclusive; Gal4-VP16 FLuc: inactive

What do the screens show for `CC(C)CCN1CCNC(=O)C1CC(=O)N(C)CCCN1CCOCC1` (stereo unspecified)?
MCF10A rerep: inactive; ELG1 repair inh: inactive; RORg inh: inactive; SW480 rerep: inactive; Gal4-VP16 FLuc: inactive

What do the screens show for `CC(C)NC(=O)N(C)C[C@H]1Oc2ccc(NS(=O)(=O)c3ccc(F)cc3)cc2C(=O)N([C@H](C)CO)C[C@@H]1C`?
MCF10A rerep: inactive; ELG1 repair inh: inactive; SW480 rerep: inactive

Results for COc1ccccc1C(=O)Nc1ccccc1C(=O)NCc1ccco1 ?
MCF10A rerep: inactive; ELG1 repair inh: inactive; RORg inh: inactive; SW480 rerep: inactive; Gal4-VP16 FLuc: inactive

How did Cc1cc(OCC(=O)NN2C(=O)c3ccccc3C2=O)ccc1Cl do in these assays?
MCF10A rerep: inactive; ELG1 repair inh: inactive; RORg inh: inactive; SW480 rerep: inactive; Gal4-VP16 FLuc: inactive

What do the screens show for `Cc1ccc2c(Cl)c(C(=O)Nc3cc(C)on3)sc2c1`?
MCF10A rerep: inconclusive; ELG1 repair inh: inconclusive; RORg inh: inactive; SW480 rerep: inactive; Gal4-VP16 FLuc: inconclusive

What do the screens show for `CC(=O)N1N=C(c2ccccc2)CC1c1ccccc1` (stereo unspecified)?
MCF10A rerep: inactive; ELG1 repair inh: inactive; RORg inh: inactive; SW480 rerep: inactive; Gal4-VP16 FLuc: inactive

Results for CCn1c(CNc2nc3ccccc3n2C(C)C)nc2ccccc21 ?
MCF10A rerep: inactive; ELG1 repair inh: inactive; RORg inh: inconclusive; SW480 rerep: inactive; Gal4-VP16 FLuc: inactive[0.365 µM]

What do the screens show for `CCCC1(c2ccccc2)NC(=O)N(CC(=O)NCC2COc3ccccc3O2)C1=O` (stereo unspecified)?
MCF10A rerep: inactive; ELG1 repair inh: inactive; SW480 rerep: inactive

Source: PubChem BioAssay
